Records with an inconclusive call do not appear. The source made the active and inactive calls. Calls follow the shape of the dose curve; as a rule, active = well fitted inhibition curve with a large enough effect in the signal ratio in the repeat runs (not every such curve was filed as active); inconclusive = weak or mixed curves, or effect the other way; inactive = no such curve, though single readings can be large or run the other way; the % refers to the signal ratio.
molecular target: Vitamin D3 receptor (Homo sapiens) (UniProt P11473); test: qHTS assay to identify small molecule antagonists of the vitamin D receptor (VDR) signaling pathway (AID 743223); conditions: VDR-UAS-bla HEK293T, beta-lactamase FRET ratio, 16 h; series mostly up to 61 µM
Text: U.S. Tox21 Program National Center for Advancing Translational Sciences [NCATS] NIH Chemical Genomics Center [NCGC] U.S. Environmental Protection Agency [EPA] National Institutes of Environmental Health Sciences [NIEHS] National Toxicology Program [NTP] U.S. Food and Drug Administration [FDA] Tox21 Assay Overview: The vitamin D receptor (VDR), a member of nuclear hormone receptor superfamily, plays a critical role in calcium homeostasis and bone metabolism. It is also involved in cell differentiation and growth, and thrombogenicity.
Tox21 Assay Protocol Summary: VDR-bla cells were dispensed at 2,000 cells/5 uL of assay medium per well into black wall/clear-bottom 1536-well plates using a Multidrop Combi (Thermo Fisher Scientific, Waltham, MA) dispenser. After the assay plates were incubated at a 37C and 5% CO2 for 4 h, 23 nL of compounds dissolved in DMSO, positive controls or DMSO only was transferred to the assay plate by a Pintool station (Kalypsys, San Diego, CA), followed by addition of 1 uL of 1alpha, 25-Dihydroxy Vitamin D3 (3 nM, final concentration in the wells) using a Bioraptr Flying Reagent Dispenser (FRD) workstation (Beckman Coulter, Indianapolis, IN). The plates were incubated at 37C and 5% CO2 for 16 h, and then 1 uL of LiveBLAzerTM B/G FRET substrate was added using a Bioraptr FRD. The plates were incubated at room temperature for 2 h and fluorescence intensity was measured by an Envision plate reader (PerkinElmer, Shelton, CT).

Sequence of Vitamin D3 receptor (Homo sapiens) (P11473 whole entry, looked up): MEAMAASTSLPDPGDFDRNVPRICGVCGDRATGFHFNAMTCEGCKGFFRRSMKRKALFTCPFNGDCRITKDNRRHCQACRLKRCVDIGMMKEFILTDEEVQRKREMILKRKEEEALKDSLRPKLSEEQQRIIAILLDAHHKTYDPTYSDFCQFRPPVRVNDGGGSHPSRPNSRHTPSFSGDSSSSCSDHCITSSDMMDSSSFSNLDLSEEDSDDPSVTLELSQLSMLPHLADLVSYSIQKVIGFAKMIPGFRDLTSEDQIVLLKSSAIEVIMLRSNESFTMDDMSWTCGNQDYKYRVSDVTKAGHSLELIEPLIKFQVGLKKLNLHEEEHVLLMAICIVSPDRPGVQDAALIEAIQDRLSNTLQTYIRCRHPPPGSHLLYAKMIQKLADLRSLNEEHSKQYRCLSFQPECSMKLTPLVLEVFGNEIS

Row | Structure (SMILES) | outcome
1 | CCCCC(CC)COP(=O)(Oc1ccccc1)Oc1ccccc1 (stereo not given) | inactive
2 | CCOS(C)(=O)=O | inactive
3 | C[C@H]1CNCCc2ccc(Cl)cc21 | inactive
4 | CC(=O)c1cc2c(cc1C)C(C)(C)C(C)CC2(C)C (stereo not given) | inactive
5 | O=S(=O)(Cl)c1ccccc1 | inactive
6 | CCC(Cl)CCl (stereo not given) | inactive
7 | O=Cc1ccc2c(c1)OCO2 | inactive
8 | ClCCCCBr | inactive
9 | [CH3][Sn]([CH3])([Cl])[Cl] | inactive
10 | CC[C@H]1C[C@H]2[C@@H]3CCC4=CC(=O)CC[C@@H]4[C@H]3CC[C@]2(C)[C@H]1O | inactive
11 | OC(c1ccc(Cl)cc1)(c1ccc(Cl)cc1)c1cccnc1 | inactive
12 | CCO[C@H]1O[C@@H]2OC3(C)CC[C@H]4[C@H](C)CC[C@@H]([C@H]1C)[C@@]24OO3 | inactive
13 | Clc1ccc(C(OCCN2CCCCC2)c2ccccc2)cc1 (stereo not given) | inactive
14 | CCBr | inactive
15 | COC(=O)C(Br)CBr (stereo not given) | inactive
16 | S=C=NCc1ccccc1 | inactive
17 | CCc1ccc(C(=O)NN(C(=O)c2cc(C)cc(C)c2)C(C)(C)C)cc1 | inactive
18 | Clc1ccc(C2(Cn3cncn3)CC(Br)CO2)c(Cl)c1 (stereo not given) | inactive
19 | Sc1ccccc1Cl | inactive
20 | CCCCNP(N)(N)=S | inactive

Row | Structure (SMILES) | outcome
21 | CCCCCCCCCC(=O)O[C@H]1CC[C@H]2[C@@H]3CCC4=CC(=O)CC[C@@H]4[C@H]3CC[C@]12C | inactive
22 | CCOP(O)OCC | inactive
23 | C[C@]12CC[C@H]3[C@@H](CCC4=CC(=O)CC[C@@H]43)[C@@H]1CC[C@@H]2OC(=O)CCC1CCCCC1 | inactive
24 | COP(=S)(Oc1cc(Cl)c(Br)cc1Cl)c1ccccc1 (stereo not given) | inactive
25 | O=NN1CCCCCC1 | inactive
26 | Brc1ccc(Oc2ccccc2)cc1 | inactive
27 | Nc1nc(=S)[nH][nH]1 | inactive
28 | COc1nn(C(=O)NS(=O)(=O)c2ccccc2OC(F)(F)F)c(=O)n1C | inactive
29 | ClCc1ccccc1 | inactive
30 | N#CCc1ccccc1 | inactive
31 | NC(=O)CI | inactive
32 | O=Cc1ccc(Cl)cc1Cl | inactive
33 | O=C(O)c1ccccc1C(=O)Nc1cccc2ccccc12 | inactive
34 | CNC(C)Cc1ccccc1OC (stereo not given) | inactive
35 | Nc1ccc(N=Nc2ccc(-c3ccc(N=Nc4c(S(=O)(=O)O)cc5cc(S(=O)(=O)O)c(N=Nc6ccccc6)c(O)c5c4N)cc3)cc2)c(N)c1 | inactive
36 | COc1c(C(C)(C)C)cc([N+](=O)[O-])c(C)c1[N+](=O)[O-] | inactive
37 | CN(N=O)c1ccc([N+](=O)[O-])cc1 | inactive
38 | CCOP(=S)(OCC)Oc1cc(Cl)c(Br)cc1Cl | inactive
39 | Clc1cccc(SC2CCNCC2)n1 | inactive
40 | C=CC(=O)OCC(C)C | inactive
